Activity calls are given as the source filed them. Unless noted, the rule behind the calls is not given here.
Columns and labels:
[1] = compounds binding Alexa647 anti-His antibody – biochemical, small-molecule microarray, 635 nm fluorescence, artefact control for SMM control protein annotation, primary screen (AID 1128); details: higher = more signal;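 note: score merges feature fluorescence with signal-to-noise for each printed compound spot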
[2] = system: Human papillomavirus type 1a E7 protein (residues 1-88); experiment: HPV1a E7 small-molecule binders, primary screen, biochemical, small-molecule microarray, residues 1-88, 635 nm (AID 1129); details: small-molecule microarray binding, fluorescence 635 nm; higher = more signal
[3] = molecular target: Focal adhesion kinase 1 (Homo sapiens) (UniProt Q05397); experiment: PTK2 protein binding on printed compound slides – biochemical, small-molecule microarray, 635/667 nm fluorescence, BSA, DTT, primary screen (AID 1130); details: 635 nm fluorescence, higher = more signal;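 note: composite of spot emission at 667 nm and signal to noise over triplicate slides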
[4] = system: Fibrinogen (Alexa647-labelled); experiment: Alexa647-fibrinogen binding to printed small molecules – biochemical, small-molecule microarray, 635/667 nm fluorescence, artefact control for SMM control-protein annotation, profiling panel (AID 1131); details: fibrinogen-A647 binding fluorescence, higher = more signal;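 note: z-score merges 667 nm fluorescence with per-spot signal-to-noise over triplicate slides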
[5] = molecular target: Follistatin (Homo sapiens) (UniProt P19883); experiment: FST protein binding to printed compounds – biochemical, small-molecule microarray, 635/667 nm fluorescence, primary screen (AID 1132); details: 635 nm fluorescence, higher = more signal
[6] = molecular target: Fibroblast growth factor 2 (Homo sapiens) (UniProt P09038); experiment: basic fibroblast growth factor binding to printed compounds – biochemical, small-molecule microarray, 635/667 nm fluorescence, primary screen (AID 1133); details: FGF2, fluorescence 635/667, higher = more signal
[7] = JC-1 mitochondrial potential readout, lung cancer cells – cell-based, A549, JC-1 fluorescence, basal, 24 h, 100 nL, profiling panel (AID 1138); details: higher = more signal;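 note: A549 lung adenocarcinoma cells under basal conditions with no added stimulus; test concentration not given here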
Lefty1 = Lefty1 protein binding to printed compounds – biochemical, small-molecule microarray, 635/667 nm fluorescence, primary screen (AID 1139); details: fluorescence 635/667, higher = more signal
[8] = system: wheat germ agglutinin (Triticum aestivum), Alexa647-labelled; experiment: Alexa647-WGA lectin binding to printed small molecules – biochemical, small-molecule microarray, 635/667 nm fluorescence, artefact control for SMM control-protein annotation, profiling panel (AID 1140); details: WGA-A647 binding, 635 nm fluorescence, higher = more signal;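 note: score merges 667 nm feature emission with signal to noise over triplicate slides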
[9] = molecular target: Luciferin 4-monooxygenase (Photinus pyralis) (UniProt P08659); experiment: inhibition of purified Photinus pyralis luciferase – biochemical, luminescence, purified enzyme, 2006 set, primary screen (AID 1141); details: purified firefly luciferase, SteadyGlo luminescence, 30 min; higher = more signal, called active from +8 up or from −8 down;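 note: cell-free assay with purified firefly luciferase at 100 ng per well in PBS; test concentration not given here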
[10] = system: Wnt5a (protein binding on small-molecule microarray); experiment: small molecules binding Wnt5a protein – biophysical, small-molecule microarray, 635/667 nm fluorescence, primary screen (AID 1142); details: 635 nm fluorescence, higher = more signal;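 note: fluorescence read at 667 nm with signal to noise per printed feature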
[11] = ATP-based viability of Huh7 replicon cells – cell-based, CellTiter-Glo luminescence, basal, 48 h, cytotoxicity control for HCV replication inhibitor project, primary screen (AID 1143); details: higher = more signal, called active from +8 up or from −8 down;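 note: Huh7 hepatoma cells carrying a hepatitis C replication reporter with no stimulus; test concentration not given here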
[12] = Pseudomonas biofilm growth suppression – PAO1 strain, BacTiter-Glo luminescence, LB-PBS, primary screen (AID 1144); details: P. aeruginosa PAO1 biofilm, 12 h, higher = more signal
[13] = basal CRE-LacZ reporter activity in PC12 – cell-based, unstimulated, primary screen (AID 1145); details: no forskolin, luminescence, 4.5 h, higher = more signal, called active from +8 up or from −8 down
[14] = forskolin-driven CRE-LacZ activity in PC12 – cell-based, CRE-LacZ reporter, forskolin-stimulated, primary screen (AID 1146); details: luminescence, 4.5 h, higher = more signal, called active from +8 up or from −8 down;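 note: PC12 cells with 6xCRE LacZ reporter stimulated by forskolin 10 µM; beta-galactosidase reporter signal reflecting CREB driven transcription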
[15] = molecular target: Streptavidin (Streptomyces avidinii) (UniProt P22629); experiment: compounds binding control protein streptavidin – biophysical, small-molecule microarray, 635/667 nm fluorescence, artefact control for SMM compound annotation, primary screen (AID 1147); details: higher = more signal;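 note: signal reflects streptavidin binding to arrayed compounds as a control protein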
[16] = probe aInhba binding on compound microarray – biochemical, small-molecule microarray, 635/667 nm fluorescence, primary screen (AID 1148); details: higher = more signal;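 note: score merges 667nm spot fluorescence with signal-to-noise for antibody binding to printed compounds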
Torsin-1A (Homo sapiens) [17] = molecular target: Torsin-1A (Homo sapiens) (UniProt O14656); experiment: TOR1A wild-type binding on microarray – cell lysate, small-molecule microarray, lysate, 635/667 nm, primary screen (AID 1149); details: COS7 hTOR1A-WT lysate, 635 nm fluorescence, higher = more signal
Torsin-1A (Homo sapiens) [18] = molecular target: Torsin-1A (Homo sapiens) (UniProt O14656); experiment: torsin A mutant lysate binding on microarrays – cell lysate, small-molecule microarray, COS7 lysate, 635/667 nm fluorescence, primary screen (AID 1150); details: COS7 hTOR1A mutant lysate, 635 nm fluorescence, higher = more signal;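 note: score pools 667 nm emission and signal to noise measuring lysate protein binding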
[19] = system: Sonic hedgehog protein (Shh); experiment: Sonic hedgehog microarray binding compounds – biochemical, small-molecule microarray, 635/667 nm fluorescence, primary screen (AID 1151); details: 635 nm fluorescence, higher = more signal;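 note: Shh protein binding to compounds spotted on small-molecule microarray slides; score combines spot fluorescence intensity with signal-to-noise across triplicate slides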

Torsin-1A (Homo sapiens), sequence (O14656 whole entry, looked up): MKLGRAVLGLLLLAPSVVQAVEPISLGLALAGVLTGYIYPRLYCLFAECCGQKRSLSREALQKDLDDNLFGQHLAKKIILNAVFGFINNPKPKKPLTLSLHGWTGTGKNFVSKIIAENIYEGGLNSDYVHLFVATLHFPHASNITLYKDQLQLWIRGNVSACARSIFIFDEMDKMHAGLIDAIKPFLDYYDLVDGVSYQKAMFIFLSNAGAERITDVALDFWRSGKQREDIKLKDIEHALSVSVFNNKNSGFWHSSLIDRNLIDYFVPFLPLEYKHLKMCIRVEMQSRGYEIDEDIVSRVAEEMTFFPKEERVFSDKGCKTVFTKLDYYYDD
Luciferin 4-monooxygenase (Photinus pyralis), sequence (P08659 whole entry, looked up): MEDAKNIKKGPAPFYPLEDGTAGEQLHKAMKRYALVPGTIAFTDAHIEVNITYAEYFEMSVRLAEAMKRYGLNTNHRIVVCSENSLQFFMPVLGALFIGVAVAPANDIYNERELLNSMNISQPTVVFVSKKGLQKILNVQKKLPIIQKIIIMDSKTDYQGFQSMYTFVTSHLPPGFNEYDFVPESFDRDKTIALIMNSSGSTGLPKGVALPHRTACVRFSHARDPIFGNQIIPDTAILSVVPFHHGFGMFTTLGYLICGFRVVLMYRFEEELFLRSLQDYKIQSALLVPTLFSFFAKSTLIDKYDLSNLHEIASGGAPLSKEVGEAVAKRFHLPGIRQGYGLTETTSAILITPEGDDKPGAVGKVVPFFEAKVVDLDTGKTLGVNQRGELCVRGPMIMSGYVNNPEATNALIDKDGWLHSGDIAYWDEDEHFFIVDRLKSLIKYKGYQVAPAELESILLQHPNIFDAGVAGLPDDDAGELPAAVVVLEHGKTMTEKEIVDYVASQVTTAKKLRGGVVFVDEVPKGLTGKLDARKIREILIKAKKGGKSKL
Focal adhesion kinase 1 (Homo sapiens), sequence (Q05397 whole entry, looked up): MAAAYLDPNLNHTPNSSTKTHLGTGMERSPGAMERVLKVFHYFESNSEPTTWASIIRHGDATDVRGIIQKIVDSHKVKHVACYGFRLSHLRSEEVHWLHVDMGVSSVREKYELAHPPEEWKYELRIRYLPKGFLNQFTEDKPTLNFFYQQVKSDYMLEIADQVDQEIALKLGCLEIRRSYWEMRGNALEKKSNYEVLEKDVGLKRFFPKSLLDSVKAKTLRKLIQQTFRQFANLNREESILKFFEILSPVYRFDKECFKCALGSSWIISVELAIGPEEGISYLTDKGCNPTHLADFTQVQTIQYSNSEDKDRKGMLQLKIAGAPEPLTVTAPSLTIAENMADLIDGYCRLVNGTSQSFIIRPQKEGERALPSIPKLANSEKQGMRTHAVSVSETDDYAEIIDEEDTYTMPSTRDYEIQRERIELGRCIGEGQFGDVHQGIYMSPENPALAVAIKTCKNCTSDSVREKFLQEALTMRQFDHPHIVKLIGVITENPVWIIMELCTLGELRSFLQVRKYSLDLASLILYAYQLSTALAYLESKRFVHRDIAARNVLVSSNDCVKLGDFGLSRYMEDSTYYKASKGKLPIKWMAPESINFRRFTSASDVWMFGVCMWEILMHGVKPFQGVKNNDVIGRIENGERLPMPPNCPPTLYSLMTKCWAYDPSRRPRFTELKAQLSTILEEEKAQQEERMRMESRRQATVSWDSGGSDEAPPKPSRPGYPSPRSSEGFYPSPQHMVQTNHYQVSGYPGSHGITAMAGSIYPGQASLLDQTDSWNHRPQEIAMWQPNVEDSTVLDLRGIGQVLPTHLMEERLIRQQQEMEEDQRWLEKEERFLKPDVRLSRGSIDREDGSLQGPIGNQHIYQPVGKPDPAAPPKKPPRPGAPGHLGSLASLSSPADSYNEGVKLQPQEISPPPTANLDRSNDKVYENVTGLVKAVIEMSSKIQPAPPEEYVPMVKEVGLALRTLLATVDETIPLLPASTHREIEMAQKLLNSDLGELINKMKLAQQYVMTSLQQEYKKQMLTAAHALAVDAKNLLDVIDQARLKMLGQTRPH
Follistatin (Homo sapiens), sequence (P19883 whole entry, looked up): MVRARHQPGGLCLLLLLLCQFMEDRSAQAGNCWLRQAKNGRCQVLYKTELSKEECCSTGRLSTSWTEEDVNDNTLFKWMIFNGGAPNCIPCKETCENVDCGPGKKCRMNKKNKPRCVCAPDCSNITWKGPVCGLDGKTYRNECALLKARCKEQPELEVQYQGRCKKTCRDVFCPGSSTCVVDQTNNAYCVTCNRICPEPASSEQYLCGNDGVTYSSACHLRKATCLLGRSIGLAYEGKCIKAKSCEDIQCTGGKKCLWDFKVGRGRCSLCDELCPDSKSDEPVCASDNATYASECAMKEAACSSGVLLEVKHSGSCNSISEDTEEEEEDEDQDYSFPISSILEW
Streptavidin (Streptomyces avidinii), sequence (P22629 whole entry, looked up): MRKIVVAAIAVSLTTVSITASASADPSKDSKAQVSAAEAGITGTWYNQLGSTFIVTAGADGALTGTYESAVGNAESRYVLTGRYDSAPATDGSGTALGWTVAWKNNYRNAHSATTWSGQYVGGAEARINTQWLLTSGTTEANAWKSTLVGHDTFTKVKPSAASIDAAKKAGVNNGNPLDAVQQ
Fibroblast growth factor 2 (Homo sapiens), sequence (P09038 whole entry, looked up): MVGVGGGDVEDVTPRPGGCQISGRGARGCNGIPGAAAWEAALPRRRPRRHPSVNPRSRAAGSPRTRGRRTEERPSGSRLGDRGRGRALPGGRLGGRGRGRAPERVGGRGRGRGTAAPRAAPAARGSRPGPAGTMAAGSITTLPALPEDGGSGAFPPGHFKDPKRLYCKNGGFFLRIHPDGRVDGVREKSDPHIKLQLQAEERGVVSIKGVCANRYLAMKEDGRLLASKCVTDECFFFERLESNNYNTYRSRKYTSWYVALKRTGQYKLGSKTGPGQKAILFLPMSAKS

Row | SMILES | composite z-score [1] | composite z-score [2] | composite z-score [3] | composite z-score [4] | composite z-score [5] | composite z-score [6] | z-score [7] | composite z-score (Lefty1) | composite z-score [8] | z-score [9] | composite z-score [10] | z-score [11] | z-score [12] | z-score [13] | z-score [14] | composite z-score [15] | composite z-score [16] | composite z-score (Torsin-1A (Homo sapiens) [17]) | composite z-score (Torsin-1A (Homo sapiens) [18]) | composite z-score [19]
1 | O=C1[C@H]2[C@H]3[C@H](O)[C@H](O)CC(=NOC[C@@H](O)COCc4ccco4)[C@H]3CC[C@H]2C(=O)N1c1ccc(F)cc1F | -0.385 | 0.553 | -0.0614 | -1.6 | -0.868 | -1.01 | 0.383 | -0.0889 | 0.972 | -0.243 (inactive) | -0.459 | -2.57 (inactive) | -1.34 (inactive) | 0.699 (inactive) | -0.455 (inactive) | -1.07 | -0.103 | 2.05 | 1.84 | 0.717
2 | COc1ccc(O[C@H]2C=C[C@@H](c3ccccc3)O[C@@H]2CON=C2[C@H]3CCn4c(=O)n(-c5ccccc5)c(=O)n4[C@H]3[C@H](O)[C@@H]3O[C@H]23)cc1 | -0.444 | 1.05 | 0.0673 | 0.335 | 0.356 | 0.199 | -0.336 | 0.451 | 0.883 | 0.618 (inactive) | 0.185 | -1.53 (inactive) | 1.92 (inactive) | 0.834 (inactive) | -0.016 (inactive) | 0.836 | -0.2 | 0.0461 | 0.066 | 0.536

From PubChem BioAssay
